mHtt clearance = clearance of mutant huntingtin inclusions, primary screen, imaging, HeLa Exon1htt(103Q)mCFP, confocal imaging. aggregate imaging; zero = plate's median compound well. inhibition, % at 1.5 µM. actives 0.42% (n = 47,000). AID 853, 2007;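 active means inhibition of aggregate fluorescence above about 70%, also judged a hit by eye on the cell image, limit read from the data, passing the limit was not always enough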;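 further: cells exposed to compound for three days before fixation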
D1 mod = D1 CRE-luciferase signal change, two-sided – cell-based, HEK293 D1, dopamine EC30, D1 allosteric modulator project, primary screen | AID 641, 2007 | dopamine EC30 potentiation; actives deviate in either direction | actives 5.9% (n = 58,000) | B-score at 10 µM;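 active means luminescence count or its row- and column-corrected plate score outside the 99.7% band of the plate's sample wells, on either side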
M1 antag = antagonists of rat M1 muscarinic receptor; Muscarinic acetylcholine receptor M1 (Rattus norvegicus), P08482; CHO-M1 cells, Fluo-4 calcium, ACh EC80 antagonist mode; active compounds read low; B-score at 10 µM; actives 3.4% (n = 64,000);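 active means calcium fluorescence response, raw or row-and-column corrected B-score, differing from the plate sample mean either way at a set confidence level, mostly lower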
M1 agonist = M1 muscarinic receptor agonists, primary screen, CHO-M1 cells, Fluo-4 calcium, agonist mode | Fluo-4 calcium fluorescence; active compounds read high | B-score at 10 µM | actives 3% (n = 64,000) | AID 626, 2007;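 active means fluorescence rise, raw or as B-score row- and column-corrected plate score, outside the 99.7% band of its plate's samples, either direction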
WNV protease inh = inhibitors of WNV NS2B-NS3 protease, primary screen, biochemical, fluorogenic substrate | AID 577, 2007 | actives 0.18% (n = 65,000) | z-score (no concentration beside the values) | fluorogenic substrate Ex360/Em465; active compounds read low | Genome polyprotein (West Nile virus), P06935; in the data active means z-score below about -3
Target sequence (P06935 1371-1501 limits assumed): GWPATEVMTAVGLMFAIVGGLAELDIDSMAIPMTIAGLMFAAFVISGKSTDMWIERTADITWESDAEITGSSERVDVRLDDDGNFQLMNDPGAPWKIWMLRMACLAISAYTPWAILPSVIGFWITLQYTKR
Target sequence (P06935 1502-1679 limits assumed): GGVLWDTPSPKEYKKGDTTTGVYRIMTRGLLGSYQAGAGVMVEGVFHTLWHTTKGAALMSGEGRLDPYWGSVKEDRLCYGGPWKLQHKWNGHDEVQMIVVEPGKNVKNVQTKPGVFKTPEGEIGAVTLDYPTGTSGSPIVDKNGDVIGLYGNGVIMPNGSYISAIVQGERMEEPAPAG
Active calls of the source: *; . = no result shown. Only some compounds are listed: those with a hit (about 8.9% of all), similar ones and a draw of the others.

SMILES | mHtt clearance | D1 mod | M1 antag | M1 agonist | WNV protease inh
Cc1ccc(-c2nc3cccnc3s2)cc1NS(=O)(=O)c1ccc2c(c1)OCCO2 | -16.8 | . | . | . | .
CCc1cc2c3c(c(=O)oc2cc1O)CCCC3 | . | 2.33 | -0.567 | -0.493 | 3.75
CC(=O)N(CC(=O)O)c1ccccc1C(=O)O | 10.4 | -0.858 | -0.387 | -0.754 | -0.39
Cc1nc2c(-c3ccc(F)cc3)c(C)nn2c(C)c1CCC(=O)NC(C)CCc1ccco1 (stereo not given) | 12.2 | -3.33* | 0.705 | 0.636 | -1.07
Cc1ccc2nc3c(cc(C#N)c(=N)n3CC3CCCO3)c(=O)n2c1 (stereo not given) | . | 1.62 | -1.38 | 9.01* | 0.48
COc1cc(CC(=O)Nc2nccs2)cc(OC)c1OC | . | -0.507 | -0.0731 | -1.37 | 2.02
Cc1nn(-c2nc3ccccc3s2)c(N)c1-c1ccc(Cl)cc1 | -33.3 | -1.65 | 0.0924 | 0.16 | -0.86
CCn1c(=O)cc(SCC(=O)NCCCN2CCN(c3ccccc3F)CC2)c2ccccc21 | . | -3.54* | -1.55 | -0.156 | 2.43
CN(C)CC1CCCCC1C1(O)c2ccccc2CSc2sccc21 (stereo not given) | 5.1 | . | . | . | .
Cc1ccc(C)c(C(=O)NCc2ccncc2)c1 | -19.2 | . | -0.182 | 1.36 | -0.48
CC(=O)N(Cc1ccco1)C1(C(=O)NC2CCCCC2)CCCCC1 | -22.3 | -0.211 | 2.07* | 0 | -0.77
O=C(c1cn(-c2ccccc2)nc1-c1cccs1)N1CCN(c2ccccn2)CC1 | . | -0.227 | -0.328 | 0.345 | -0.3
c1coc(-c2nnc3sc(-c4cccs4)nn23)c1 | . | . | 0.985 | 1.81 | 0.69
O=C(CSc1nnc(Cc2ccccc2)n1-c1ccc(F)cc1)N1CCOCC1 | 27.6 | -0.203 | 0.369 | -1 | 0.38
O=C(NCc1ccccn1)c1ccc(Cn2cc(Br)cn2)o1 | . | -1.45 | 2.32* | 0.0587 | 0.2
Cc1nc(N)sc1-c1csc(Nc2ccccn2)n1 | 9.9 | -6.04* | -1.02 | -0.371 | -2.62
COc1ccc(-c2c3c([nH]c(=S)c2C#N)CCC3)cc1 | 70.7* | . | 0.636 | -1.39 | -0.47
CCOc1ccc(Br)cc1CC(=O)O | 74.9* | . | 2.12 | 0.0852 | 0.04
CC12CN3CC(C)(CN(C1)C3c1ccc(Br)cc1O)C2 (stereo not given) | . | . | -1.27 | 1.03 | -0.27
Cc1ccc2oc(C(=O)Nc3c(C)n(C)n(-c4ccccc4)c3=O)c(C)c2c1 | 12.9 | -0.25 | -0.0486 | 0.18 | -0.43
CCCn1c(SCC(N)=O)nnc1-c1ccco1 | . | -3.19* | 0.0098 | 0.0235 | -0.01
Nc1sc2c(c1C(=O)NC1CCS(=O)(=O)C1)CCC2 (stereo not given) | -21.9 | -1.54 | 0.32 | -0.338 | 1.11
O=C(Cc1ccccc1)NCc1nc2ccccc2[nH]1 | 87.6* | 0.386 | -0.527 | -0.524 | 0.92
COc1cccc(NC(=O)CCSc2nnc3scc(-c4ccccc4)n23)c1 | . | 4.38* | -0.0506 | -0.108 | -0.21
O=C(Nc1ccc2c(c1)OCCO2)NC1(C(F)(F)F)Oc2ccccc2O1 | -123.0 | -3* | -1.68 | 0.095 | -1.55
SMILES | mHtt clearance | D1 mod | M1 antag | M1 agonist | WNV protease inh
CC(C)NC(=O)c1cccc(Cn2cc(Cl)cn2)c1 | . | 0.0211 | -0.399 | 0.0563 | -3.59*
COc1ccc2[nH]c(C(=O)O)c(NS(=O)(=O)c3ccc(Cl)s3)c2c1 | -31.3 | -0.431 | -1.07 | 0.157 | 0.48
COc1ccccc1C1CC(c2ccccc2)Nc2ncnn21 (stereo not given) | 21.3 | 0.013 | -0.0726 | -0.0193 | -0.2
CCC(=O)Nc1cc(C(F)(F)F)ccc1N1CCOCC1 | -33.5 | 0.637 | 1.98 | 0.496 | -1.27
Cn1c(=O)[nH]c(=O)c2c1nc(Sc1nc3ccccc3s1)n2Cc1ccccc1 | . | 3.96* | -0.0594 | -0.771 | 0.82
CCCCOC(=O)CSc1nnc(-c2cc(OC)c(OC)c(OC)c2)o1 | -4.6 | -0.511 | -0.0186 | 0.0847 | 0.23
CC(=O)NC(C)C(c1cccs1)N1CCN(c2ccccc2)CC1 (stereo not given) | -1.6 | -0.949* | -0.578 | -0.912 | -0.37
Cc1ccc(CNc2ccc3c(c2)OCO3)cc1 | -154.7 | -4.97* | 0.0302 | 2.09 | 1.44
CSC1=Nc2sc3c(c2C2=NCCN12)CCCC3 | . | 0.127 | -11.2* | 0.126 | -0.31
CC1CCCN(Cc2nc3c(c(=O)n(C)c(=O)n3C)n2CCc2ccccc2)C1 (stereo not given) | 14.5 | -0.367 | 0.495 | 2.26* | 0.21
CC(CCc1ccccc1)NC(=O)CN1CCN(Cc2ccc(Cl)cc2)C1=O (stereo not given) | -28.1 | . | . | . | .
COc1cc(OC)c(OC)cc1CN1CCN(c2ccccc2OC)CC1 | 25.6 | -3.75* | -0.699 | -0.0342 | 0.63
COc1ccc2c3c(cccc13)NN=C2C | -15.8 | -0.146 | -0.0779 | 0.6 | -4.53*
O=c1c2c3nc4ccccc4nc3n(CCN3CCOCC3)c2ncn1CCN1CCOCC1 | . | . | -0.00852 | 2.72* | -0.69
CCOCCn1c(CN2CCCCC2C)nc2c1c(=O)n(C)c(=O)n2C (stereo not given) | . | 0.163 | -3.17* | -2.45 | -0.26
O=C(NCC1CCCO1)C1CC(c2ccc(Cl)c(Cl)c2)=NO1 (stereo not given) | -52.8 | 0.456 | -1.36 | -1.33 | 0.45
COc1ccccc1NC(=O)c1oc2ccccc2c1NC(=O)c1cc(OC)c(OC)c(OC)c1 | 17.0 | 14* | -0.0325 | 0.13 | 0.82
CCOc1ccc(-c2nc(N)ncc2Oc2cccc(OC)c2)c(O)c1 | -19.8 | . | . | . | .
COc1ccc(C2C(C(N)=O)=C(C)Nc3nc(-c4ccccc4OC)nn32)cc1OC (stereo not given) | . | -1.44 | 0.0443 | -0.397 | 1.37
Fc1ccc(-c2nnc(-n3nnc4ccccc43)c3ccccc23)cc1 | -45.6 | . | . | . | .
Cn1c(=O)c2c(nc(CN3CCN(C(=O)c4ccco4)CC3)n2CCCc2ccccc2)n(C)c1=O | . | -0.152 | -0.18 | 0.679 | 0.54
CCc1c(O)nc(SCC(=O)N2CCOCC2)n(-c2ccccc2)c1=O | -32.9 | 0.635 | 0.0202 | 0.0355 | -1.09
O=C1N2c3ccccc3CCc3cccc(c32)C1(O)C(F)(F)F (stereo not given) | . | -2.74* | 0.268 | -1.49 | 1.31
Cc1oc(-c2ccc(Cl)cc2)nc1CN1CCC(C(=O)NCc2ccco2)CC1 | . | -3.17* | -0.321 | 0.647 | -0.01
Cc1ccnc(NS(=O)(=O)c2ccc(NC(=O)c3c(-c4ccccc4Cl)noc3C)cc2)n1 | 25.3 | . | . | . | .
NC(=O)c1ccsc1NC(=O)CSc1ccccc1F | -16.0 | -3.45* | 0.576 | -0.824 | 0.11
COc1cccc(CNC(=O)Cn2cccc2)c1 | 5.3 | -1.93 | -0.0779 | -0.642 | -0.25
O=C(NCC1CCCO1)C1c2ccccc2C(=O)N1C1CCCCCC1 (stereo not given) | -62.5 | -1.24 | 0.212 | 9.19* | -0.34
